# Measured values from the supplement of paper PMC10849652.
# The full data set covers some 7,900 targets. This sample favours those with a hit. About 0.6% of all pairs of compound and target were hits. A number with no mark means an inactive call.
# Legend:
# Assay in all cases: log2 fold change, soluble protein after heating vs DMSO (PISA); higher = thermal stabilisation; K562 cells, 10 uM, 30 min; active = over 0.2 and 3.5 SD of the protein, either way, in both replicates (recomputed)
# [1] = compound: NC(=O)Nc1cc(-c2cccc(F)c2)sc1C(=O)N[C@H]1CCCNC1
# How it was run: (§1)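 Thermal stability values are relative to control samples and come from duplicates. They are expressed as log2 fold changes. For measurement, K562 cells (2×10^6 cells/mL) received 10 μM compound for 30 min, and aliquots were heated for 3 min over 48°C-58°C, pooled, and extracted at 4°C in PBS with 0.5% NP-40. Soluble protein, the supernatant after 21,000xg for 90 min, was quantified by TMTpro 16plex LC-MS/MS with equalised channel sums.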
# [2] = compound: NC(=O)c1cnc(N[C@@H]2CCCC[C@@H]2N)nc1Nc1cccc(-n2nccn2)c1
# How it was run: as §1
# [3] = compound: NC1(c2ccc(-c3nc4ccn5c(=O)[nH]nc5c4cc3-c3ccccc3)cc2)CCC1
# How it was run: as §1
# [4] = compound: NCC(=O)Nc1ccc(-n2nc(C(F)(F)F)cc2-c2ccc3c(ccc4ccccc43)c2)cc1
# How it was run: as §1
# entinostat = compound: Nc1ccccc1NC(=O)c1ccc(CNC(=O)OCc2cccnc2)cc1 [entinostat]
# How it was run: as §1
# vorinostat = compound: O=C(CCCCCCC(=O)Nc1ccccc1)NO [vorinostat]
# How it was run: as §1
# citarinostat = compound: O=C(CCCCCCNC(=O)c1cnc(N(c2ccccc2)c2ccccc2Cl)nc1)NO [citarinostat]
# How it was run: as §1
# silmitasertib = compound: O=C(O)c1ccc2c(c1)nc(Nc1cccc(Cl)c1)c1ccncc12 [silmitasertib]
# How it was run: as §1
# [5] = compound: O=C1NC(=O)C(c2cnc3ccccn23)=C1c1cn2c3c(cc(F)cc13)CN(C(=O)N1CCCCC1)CC2
# How it was run: as §1
# [6] = compound: c1cc(OCCN2CCCCC2)cc(-c2n[nH]c3ccc(-c4nnc[nH]4)cc23)c1
# How it was run: as §1
# entospletinib = compound: c1cn2cc(-c3ccc4cn[nH]c4c3)nc(Nc3ccc(N4CCOCC4)cc3)c2n1 [entospletinib]
# How it was run: as §1
# Chain of UniProt Q9BX63 (Q9BX63 whole entry, looked up): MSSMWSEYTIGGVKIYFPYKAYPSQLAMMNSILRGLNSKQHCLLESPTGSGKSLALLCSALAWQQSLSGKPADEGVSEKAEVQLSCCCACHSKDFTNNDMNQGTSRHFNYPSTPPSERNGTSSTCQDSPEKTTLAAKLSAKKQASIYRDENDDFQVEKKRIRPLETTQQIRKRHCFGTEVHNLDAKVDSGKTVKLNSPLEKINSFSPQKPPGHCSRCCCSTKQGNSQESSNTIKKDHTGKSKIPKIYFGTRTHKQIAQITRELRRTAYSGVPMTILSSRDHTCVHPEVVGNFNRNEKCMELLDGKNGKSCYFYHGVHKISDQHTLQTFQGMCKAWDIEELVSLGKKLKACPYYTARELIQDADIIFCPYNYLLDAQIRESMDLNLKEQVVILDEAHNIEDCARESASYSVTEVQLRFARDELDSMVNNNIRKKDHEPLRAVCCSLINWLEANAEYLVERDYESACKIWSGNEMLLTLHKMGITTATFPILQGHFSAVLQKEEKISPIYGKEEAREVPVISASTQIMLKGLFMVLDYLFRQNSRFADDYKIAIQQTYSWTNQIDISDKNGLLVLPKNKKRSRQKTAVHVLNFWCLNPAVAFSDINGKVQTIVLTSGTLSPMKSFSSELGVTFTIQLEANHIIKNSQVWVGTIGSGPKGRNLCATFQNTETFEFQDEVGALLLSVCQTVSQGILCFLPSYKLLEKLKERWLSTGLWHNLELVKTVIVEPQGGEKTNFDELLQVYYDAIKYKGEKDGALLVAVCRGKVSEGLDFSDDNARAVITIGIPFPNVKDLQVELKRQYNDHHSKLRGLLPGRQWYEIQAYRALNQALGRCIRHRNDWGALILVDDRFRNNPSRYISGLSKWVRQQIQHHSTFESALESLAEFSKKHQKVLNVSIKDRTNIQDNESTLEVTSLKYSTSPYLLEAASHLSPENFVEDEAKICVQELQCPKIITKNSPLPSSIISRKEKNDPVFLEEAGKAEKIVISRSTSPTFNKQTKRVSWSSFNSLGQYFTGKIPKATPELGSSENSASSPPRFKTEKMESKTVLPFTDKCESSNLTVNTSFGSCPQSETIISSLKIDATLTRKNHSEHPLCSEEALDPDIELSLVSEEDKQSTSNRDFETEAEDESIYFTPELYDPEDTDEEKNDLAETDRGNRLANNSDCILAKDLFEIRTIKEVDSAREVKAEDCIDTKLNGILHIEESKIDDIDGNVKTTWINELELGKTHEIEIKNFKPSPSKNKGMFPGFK
# Chain of UniProt P54922 (P54922 whole entry, looked up): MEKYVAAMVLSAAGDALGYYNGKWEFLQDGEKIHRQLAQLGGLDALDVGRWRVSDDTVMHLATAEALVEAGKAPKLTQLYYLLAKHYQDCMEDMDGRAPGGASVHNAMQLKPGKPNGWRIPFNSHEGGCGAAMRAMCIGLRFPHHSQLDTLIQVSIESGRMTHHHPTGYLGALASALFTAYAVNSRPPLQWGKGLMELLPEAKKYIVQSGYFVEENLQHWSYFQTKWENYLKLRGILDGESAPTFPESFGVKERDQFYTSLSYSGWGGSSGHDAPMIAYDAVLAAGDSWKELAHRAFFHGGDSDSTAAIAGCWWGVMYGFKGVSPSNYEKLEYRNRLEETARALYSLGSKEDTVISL
# Chain of UniProt P53367 (P53367 whole entry, looked up): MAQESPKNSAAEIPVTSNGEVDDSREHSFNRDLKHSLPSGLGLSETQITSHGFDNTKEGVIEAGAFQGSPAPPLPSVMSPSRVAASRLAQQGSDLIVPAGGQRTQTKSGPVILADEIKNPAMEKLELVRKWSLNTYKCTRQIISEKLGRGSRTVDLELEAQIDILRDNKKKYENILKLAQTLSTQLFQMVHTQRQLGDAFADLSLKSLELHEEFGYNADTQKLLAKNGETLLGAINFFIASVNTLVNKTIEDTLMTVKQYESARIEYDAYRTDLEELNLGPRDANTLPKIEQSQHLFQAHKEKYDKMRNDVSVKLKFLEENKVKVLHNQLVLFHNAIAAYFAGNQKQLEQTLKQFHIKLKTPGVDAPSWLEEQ
# Chain of UniProt P40617 (P40617 whole entry, looked up): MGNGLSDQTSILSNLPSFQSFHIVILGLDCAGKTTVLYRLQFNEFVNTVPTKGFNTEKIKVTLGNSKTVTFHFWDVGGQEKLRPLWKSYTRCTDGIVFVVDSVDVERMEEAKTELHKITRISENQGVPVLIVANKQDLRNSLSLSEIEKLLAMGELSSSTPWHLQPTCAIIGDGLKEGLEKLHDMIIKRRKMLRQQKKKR
# Chain of UniProt Q9BTE6 (Q9BTE6 whole entry, looked up): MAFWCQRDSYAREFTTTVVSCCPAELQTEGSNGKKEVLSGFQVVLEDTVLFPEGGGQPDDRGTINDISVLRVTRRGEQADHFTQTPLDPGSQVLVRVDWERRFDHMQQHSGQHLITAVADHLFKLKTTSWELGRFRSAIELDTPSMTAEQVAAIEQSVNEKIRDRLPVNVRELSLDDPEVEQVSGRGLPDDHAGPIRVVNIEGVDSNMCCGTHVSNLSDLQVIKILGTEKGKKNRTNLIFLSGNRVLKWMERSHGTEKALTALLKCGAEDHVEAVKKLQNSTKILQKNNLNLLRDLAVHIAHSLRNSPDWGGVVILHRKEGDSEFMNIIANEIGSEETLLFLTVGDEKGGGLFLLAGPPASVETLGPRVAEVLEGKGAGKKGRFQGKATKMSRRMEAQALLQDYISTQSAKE
# Chain of UniProt P15056 (P15056 whole entry, looked up): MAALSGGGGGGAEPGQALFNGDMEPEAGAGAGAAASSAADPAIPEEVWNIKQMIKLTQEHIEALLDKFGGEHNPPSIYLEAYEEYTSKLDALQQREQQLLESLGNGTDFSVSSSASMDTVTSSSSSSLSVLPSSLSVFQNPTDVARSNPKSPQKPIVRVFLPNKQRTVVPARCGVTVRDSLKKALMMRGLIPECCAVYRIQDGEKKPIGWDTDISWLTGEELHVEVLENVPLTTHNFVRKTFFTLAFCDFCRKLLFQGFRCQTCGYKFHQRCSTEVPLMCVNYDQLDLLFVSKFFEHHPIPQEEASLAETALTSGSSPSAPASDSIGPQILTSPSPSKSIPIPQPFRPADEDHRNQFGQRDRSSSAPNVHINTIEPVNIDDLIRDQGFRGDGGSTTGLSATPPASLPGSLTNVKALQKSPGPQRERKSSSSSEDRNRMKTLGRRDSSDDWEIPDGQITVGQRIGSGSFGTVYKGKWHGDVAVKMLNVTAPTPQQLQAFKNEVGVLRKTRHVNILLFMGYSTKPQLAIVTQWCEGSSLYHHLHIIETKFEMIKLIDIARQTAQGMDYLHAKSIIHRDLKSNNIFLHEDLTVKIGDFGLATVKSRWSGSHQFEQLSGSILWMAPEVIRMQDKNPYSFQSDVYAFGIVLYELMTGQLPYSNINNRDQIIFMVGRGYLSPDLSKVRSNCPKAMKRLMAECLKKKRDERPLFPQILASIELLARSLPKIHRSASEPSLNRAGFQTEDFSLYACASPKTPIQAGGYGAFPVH
# Chain of UniProt P25440 (P25440 whole entry, looked up): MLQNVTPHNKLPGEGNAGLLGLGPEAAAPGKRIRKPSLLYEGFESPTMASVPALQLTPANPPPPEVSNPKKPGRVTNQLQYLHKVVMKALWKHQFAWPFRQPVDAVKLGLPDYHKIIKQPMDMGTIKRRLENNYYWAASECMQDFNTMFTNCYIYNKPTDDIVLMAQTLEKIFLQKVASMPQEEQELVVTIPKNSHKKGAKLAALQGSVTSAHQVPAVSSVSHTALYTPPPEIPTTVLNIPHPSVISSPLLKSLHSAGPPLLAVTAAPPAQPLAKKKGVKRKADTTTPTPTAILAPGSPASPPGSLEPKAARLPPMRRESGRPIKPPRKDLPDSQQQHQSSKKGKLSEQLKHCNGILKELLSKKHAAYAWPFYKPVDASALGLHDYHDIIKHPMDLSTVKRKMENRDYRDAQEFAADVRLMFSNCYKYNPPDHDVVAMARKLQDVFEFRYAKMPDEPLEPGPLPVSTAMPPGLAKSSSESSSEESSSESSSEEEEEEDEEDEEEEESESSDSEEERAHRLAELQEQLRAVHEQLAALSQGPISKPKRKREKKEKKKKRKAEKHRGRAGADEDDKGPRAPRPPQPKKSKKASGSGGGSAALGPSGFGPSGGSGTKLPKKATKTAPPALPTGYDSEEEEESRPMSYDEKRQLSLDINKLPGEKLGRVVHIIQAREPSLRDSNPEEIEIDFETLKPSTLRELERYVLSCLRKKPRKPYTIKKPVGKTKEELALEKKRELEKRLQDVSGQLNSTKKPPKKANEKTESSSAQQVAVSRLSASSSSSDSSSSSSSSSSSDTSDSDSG
# Chain of UniProt P35612 (P35612 whole entry, looked up): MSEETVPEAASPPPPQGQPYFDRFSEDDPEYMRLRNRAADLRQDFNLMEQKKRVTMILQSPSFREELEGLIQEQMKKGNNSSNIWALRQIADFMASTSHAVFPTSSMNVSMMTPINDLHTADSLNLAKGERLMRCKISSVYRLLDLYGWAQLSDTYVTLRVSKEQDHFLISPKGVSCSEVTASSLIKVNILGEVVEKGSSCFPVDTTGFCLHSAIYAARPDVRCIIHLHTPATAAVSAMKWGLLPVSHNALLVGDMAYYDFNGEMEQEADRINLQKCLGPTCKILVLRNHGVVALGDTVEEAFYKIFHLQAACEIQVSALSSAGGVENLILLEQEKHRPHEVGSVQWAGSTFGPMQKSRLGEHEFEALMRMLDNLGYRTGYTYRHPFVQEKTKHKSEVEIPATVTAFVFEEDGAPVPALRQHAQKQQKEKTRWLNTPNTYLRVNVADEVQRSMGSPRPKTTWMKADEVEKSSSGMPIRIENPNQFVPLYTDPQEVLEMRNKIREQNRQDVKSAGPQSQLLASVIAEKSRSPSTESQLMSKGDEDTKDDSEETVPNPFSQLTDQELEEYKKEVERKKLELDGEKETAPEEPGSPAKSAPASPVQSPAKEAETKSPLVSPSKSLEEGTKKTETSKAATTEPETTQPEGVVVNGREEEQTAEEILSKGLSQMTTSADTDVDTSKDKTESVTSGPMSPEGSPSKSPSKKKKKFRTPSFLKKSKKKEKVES
Target,log2 fold change [1],log2 fold change [2],log2 fold change [3],log2 fold change [4],log2 fold change (entinostat),log2 fold change (vorinostat),log2 fold change (citarinostat),log2 fold change (silmitasertib),log2 fold change [5],log2 fold change [6],log2 fold change (entospletinib)
ATF1 (UniProt P18846),0.038,0.096,0.063,0.127,0.066,-0.102,0.144,-0.146,0.372 (active),-0.091,-0.006
ACADM isoform 2 (UniProt P11310),-0.044,0.01,-0.024,0.029,-0.019,-0.007,0.037,-0.032,-0.101,0.009,-0.001
ADPRH (UniProt P54922),0.015,,-0.178,-0.623 (active),-0.034,-0.039,,0.086,-0.104,,
BAIAP2 isoform 4 (UniProt Q9UQB8),0.019,,,,-0.095,,,,,,
BSCL2 isoform 4 (UniProt Q96G97),,-0.197,-0.013,0.007,,0.074,,0.172,0.033,,
AZI2 (UniProt Q9H6S1),-0.094,,,-0.152,0.041,,-0.014,,,-0.028,-0.142
ABCA3 (UniProt Q99758),0.021,-0.001,,-0.196,-0.064,0.02,0.021,,0.134,0,0.141
BAP18 isoform 3 (UniProt Q8IXM2),,,-0.042,,,0.192,,-0.119,,,
ACTR3B (UniProt Q9P1U1),,,,-0.217,,-0.067,,,,,
ATXN3 isoform 1 (UniProt P54252),,-0.256,-0.137,-0.019,,-0.003,-0.01,0.093,,-0.015,0.058
ARRDC1 (UniProt Q8N5I2),0.013,,-0.06,0.057,0.075,-0.086,0.056,0.075,-0.008,-0.001,-0.014
BRD2 isoform 2 (UniProt P25440),-0.01,-0.209,,-0.112,-0.159,-0.214,,,,,
ALG14 (UniProt Q96F25),,0.018,-0.118,-0.081,,0.29,0.028,0.076,0.061,-0.123,-0.063
ABCA4 (UniProt P78363),0.007,-0.092,0.061,,0.002,0.124,0.013,-0.082,-0.041,0.157,-0.079
AUH (UniProt Q13825),,0.011,-0.023,0.103,,0.018,-0.103,-0.061,,0.003,-0.068
BRD8 isoform 2 (UniProt Q9H0E9),-0.016,-0.205,,-0.13,0.039,-0.092,-0.019,,0.102,-0.09,0.045
AUNIP isoform 2 (UniProt Q9H7T9),-0.194,-0.037,,0.073,0.003,,,,,,
AGAP3 isoform 4 (UniProt Q96P47),0.034,-0.128,-0.001,,0.021,,-0.063,-0.019,0.127,-0.18,0.036
AARSD1 (UniProt Q9BTE6),,-0.066,-0.048,,,,0.144,0.137,,0.066,-0.371

Target,log2 fold change [1],log2 fold change [2],log2 fold change [3],log2 fold change [4],log2 fold change (entinostat),log2 fold change (vorinostat),log2 fold change (citarinostat),log2 fold change (silmitasertib),log2 fold change [5],log2 fold change [6],log2 fold change (entospletinib)
AKNA (UniProt Q7Z591),-0.069,,,,1.72 (active),,,,,,
ARMC8 isoform 6 (UniProt Q8IUR7),,-0.023,,0.025,,,,,,,
ATXN7L3 isoform 2 (UniProt Q14CW9),0.182,0.033,0.207,,-0.346,,-0.087,-0.373,,0.051,0.494
AIF1 (UniProt P55008),0.04,0.004,,0.021,-0.105,,,,0.068,,
AASDH (UniProt Q4L235),-0.044,,-0.12,-0.166,0.007,0.051,,0.036,-0.064,,
ACSL6 isoform 1 (UniProt Q9UKU0),0.061,,-0.152,-0.174,-0.056,0.048,,-0.077,-0.421,,
BRIP1 (UniProt Q9BX63),0.139,-0.139,,-0.099,0.001,-0.025,0.054,,-0.07,0.077,-0.055
ARL4A (UniProt P40617),,-0.276,-0.117,,,,,0.068,,,
BRMS1 (UniProt Q9HCU9),,0.15,0.121,,,-0.053,-0.097,-0.042,-0.033,-0.178,0.078
ARHGAP25 isoform 4 (UniProt P42331),,0.068,-0.181,-0.127,,-0.099,0.105,0.213,0.021,-0.049,0.073
ABHD11 (UniProt Q8NFV4),,-0.089,-0.139,0.016,,-0.042,0.058,-0.021,-0.159,-0.009,0.006
ADD1 isoform 4 (UniProt P35611),,,,,,0.05,,,0.027,,
ALDH2 isoform 2 (UniProt P05091),-0.345,-0.389,,-0.351,-0.14,0.083,-0.055,,0.051,-0.36,0.118
ARFIP1 isoform 2 (UniProt P53367),0.11,,-0.147,,0.012,0.331,,-0.08,-0.062,,
ANGEL1 (UniProt Q9UNK9),,,,-0.004,,,,,,,
"BRAF, A0A2R8Y8E0",,0.214,-0.31,,,,,-0.064,,,
BRAF (UniProt P15056),-0.102,-0.079,,-0.046,0.009,0.012,-0.002,0.024,-0.007,-0.067,0.035
ADAM15 (UniProt Q13444),-0.023,0.034,,-0.024,0.085,0.092,,,0.031,,
ADD2 isoform 9 (UniProt P35612),0,,-1.2 (active),,-0.052,,,-0.225,,,
